Records with an inconclusive call do not appear. Where a call stands in place of a potency, no number is given. Active and inactive are the calls of the source. The call rests on the fitted dose curve; in most records, active means well fitted cell-killing curve with a large enough effect in the repeat runs; inconclusive means weak or mixed curves, or effect the other way; inactive means flat fitted curve, though single readings scatter.
Legend:
[1] = cAMP Responsive Elements (CRE) small molecule antagonists, cell-based qHTS assay: qHTS cell viability counter screen (AID 2060913); further: nearly all actives have a fitted effect of over 40% in size
Outline: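 CRE-bla HEK293T cells were seeded in assay medium with 10% dialyzed FBS, incubated 18 hrs at 37 C, then exposed to compounds plus 0.25 uM final NKH477 for 3 hrs. Viability was read by CellTiter-Glo luminescence after 30 min, in the same wells.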

[2] = cAMP Responsive Elements (CRE) small molecule agonists, cell-based qHTS assay: qHTS cell viability counter screen (AID 2060914); further: nearly all actives have a fitted effect of over 50% in size
Outline: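 Luminescence read-out (CellTiter-Glo, 30 min RT) of ATP-based viability in CRE-bla HEK 293T cells, run in the same wells as the β-lactamase reporter assay after 3 h compound treatment at 37 °C.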

SMILES	Potency [1]	Potency [2]
CCCCNC(=O)OCC#CI	inactive	inactive
COc1ccc2c(C(=O)c3ccc(Cl)cc3)c(C)n(CC(=O)O)c2c1	inactive	inactive
CCOC1Oc2ccc(OS(C)(=O)=O)cc2C1(C)C (configuration not stated)	inactive	inactive
C#CCOC(C(=O)OCCN(C)C)(c1ccccc1)c1ccccc1	inactive	inactive
CC(CCc1ccccc1)NC(C)C(O)c1ccc(O)cc1 (configuration not stated)	inactive	inactive
C=C(C#N)CCC#N	inactive	inactive
CC(Cl)CN(C)C (configuration not stated)	inactive	inactive
CCCCN=C=O	inactive	inactive
Cc1cc(C)c(C2=C(OC(=O)CC(C)(C)C)C3(CCCC3)OC2=O)c(C)c1	inactive	inactive
O=C(O)[C@H](O)[C@@H](O)C(=O)O	inactive	inactive
CCOC(=O)CBr	inactive	inactive
CCCC[N+]1(C)CCCC1	inactive	inactive
COP(=O)(OC)OC(Br)C(Cl)(Cl)Br (configuration not stated)	inactive	inactive
CC(=O)Nc1ccc2c(c1)Cc1ccccc1-2	inactive	inactive
Cc1cc(Cl)ccc1OCC(=O)O	inactive	inactive
CCOC(=O)NC(O)C(Cl)(Cl)Cl (configuration not stated)	inactive	inactive
C=C(C)C(=O)OCC(CC)CCCC (configuration not stated)	inactive	inactive
Clc1cnc(Oc2ccc(Oc3ncc(Cl)cc3Cl)cc2)c(Cl)c1	inactive	inactive
CN1CCC(O)(c2ccc(F)cc2)C(C(=O)c2ccc(F)cc2)C1 (configuration not stated)	inactive	inactive
c1ccc(CN2CCNCC2)cc1	inactive	inactive
O=[N+]([O-])c1cccc(CCl)c1	inactive	inactive

SMILES	Potency [1]	Potency [2]
CC(=O)OC(c1ccccc1)C(Cl)(Cl)Cl (configuration not stated)	inactive	inactive
C[C@@H]1C[C@@H]([C@H](O)CC2CC(=O)NC(=O)C2)C(=O)[C@@H](C)C1	inactive	inactive
ClC(Cl)(Cl)C(Cl)(Cl)Cl	inactive	inactive
CNC(=O)Oc1cccc2ccccc12	inactive	inactive
CC(C)(O)C(=O)Nc1ccc([N+](=O)[O-])c(C(F)(F)F)c1	inactive	inactive
Oc1c(Br)cc(Br)cc1Br	inactive	inactive
S=C=NCc1ccccc1	inactive	inactive
COc1ccc(C=O)cc1OC	inactive	inactive
CCC1(c2ccc(N)cc2)CCC(=O)NC1=O (configuration not stated)	inactive	inactive
CCCCCCCCCCCCCCC(Br)C(=O)O (configuration not stated)	inactive	inactive
N#CCCSCCC#N	inactive	inactive
CN(C)C(=O)Nc1cccc(OC(=O)NC(C)(C)C)c1	inactive	inactive
Sc1ccccc1Cl	inactive	inactive
c1ccc(P(c2ccccc2)c2ccccc2)cc1	inactive	inactive
CCCCCCCCCCCCOS(=O)(=O)O	inactive	inactive
NNC(N)=O	inactive	inactive
CCC1(c2ccccc2)C(=O)NC(=O)NC1=O	inactive	inactive
Cc1ccc(N)cc1C	inactive	inactive
CC(C)[C@@H](C(=O)O[C@@H](C#N)c1cccc(Oc2ccccc2)c1)c1ccc(Cl)cc1	inactive	inactive
BrCC(Br)(Br)Br	inactive	inactive
O=S(=O)(O)C(F)(F)C(F)(F)C(F)(F)C(F)(F)F	inactive	inactive

SMILES	Potency [1]	Potency [2]
CCCC[N+](CCCC)(CCCC)CCCC	inactive	inactive
ClCCCCBr	inactive	inactive
CCOP(=O)(OCC)Oc1nc(Cl)c(Cl)cc1Cl	inactive	inactive
O=Cc1ccc2c(c1)OCO2	inactive	inactive
Nc1ccccc1	inactive	inactive
CC1(C)Cc2cccc(O)c2O1	inactive	inactive
C#C[C@]1(O)CC[C@H]2[C@@H]3CCC4=CC(=O)CC[C@]4(C)[C@H]3CC[C@@]21C	inactive	inactive
Cc1ccc(N)cc1N	inactive	inactive
CNC(C)Cc1ccccc1OC (configuration not stated)	inactive	inactive
CCC(OC(C)=O)C(CC(C)NC)(c1ccccc1)c1ccccc1 (configuration not stated)	inactive	inactive
CN1C[C@H](CNC(=O)OCc2ccccc2)C[C@@H]2c3cccc4c3c(cn4C)C[C@H]21	inactive	inactive
N#CCCC#N	inactive	inactive
CC(=O)NC1CCSC1=O (configuration not stated)	inactive	inactive
CCCCCC[N+](=O)[O-]	inactive	inactive
C1CN2CCC1CC2	inactive	inactive
Cc1cc(-c2ccc(N)c(C)c2)ccc1N	inactive	inactive
Nc1cc(Cl)cc(Cl)c1	inactive	inactive
CCOCCOC(C)=O	inactive	inactive
C1CCC2CCCCC2C1 (configuration not stated)	inactive	inactive
